Screening results (PubChem BioAssay)
FLuc inh – blocks purified firefly luciferase enzyme activity. P08659. AID 1347043. purified P. pyralis luciferase, luminescence, biochemical. Potency, µM (top dose mostly 115 µM), actives largely listed as inhibitors. 76,000 tested, 2.5% active; note: nearly all actives have a fitted effect of over 65% in size
Target sequence (P08659 whole entry, looked up): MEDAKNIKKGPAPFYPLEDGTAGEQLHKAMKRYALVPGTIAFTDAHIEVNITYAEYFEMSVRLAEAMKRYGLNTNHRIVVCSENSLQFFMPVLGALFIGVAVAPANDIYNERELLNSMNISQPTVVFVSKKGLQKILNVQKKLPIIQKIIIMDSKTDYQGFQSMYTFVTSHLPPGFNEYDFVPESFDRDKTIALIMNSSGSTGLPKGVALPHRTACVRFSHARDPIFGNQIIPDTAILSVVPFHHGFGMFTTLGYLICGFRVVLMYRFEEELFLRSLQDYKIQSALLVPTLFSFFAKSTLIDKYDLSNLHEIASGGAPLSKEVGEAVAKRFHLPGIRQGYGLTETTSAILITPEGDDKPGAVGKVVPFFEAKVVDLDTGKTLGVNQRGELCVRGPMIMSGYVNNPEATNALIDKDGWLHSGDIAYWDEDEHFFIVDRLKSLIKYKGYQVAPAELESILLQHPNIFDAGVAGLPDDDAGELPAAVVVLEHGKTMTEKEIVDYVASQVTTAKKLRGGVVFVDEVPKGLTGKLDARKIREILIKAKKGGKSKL
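Purified 10nM P. pyralis luciferase with 10uM D-luciferin and 10uM ATP in 50mM Tris acetate pH 7.5, 10mM Mg acetate, 0.01% Tween-20, 0.05% BSA. qHTS titration; luminescence read by CCD imager.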
NIH3T3 tox – NIH 3T3 cell cytotoxicity | NIH 3T3 viability, CellTiter-Glo ATP luminescence, 48-72 h | Potency, µM (doses to about 96.7 µM), without a hit: top-dose activity change, negative = cytotoxicity, actives largely listed as inhibitors | 94,000 tested, 4.3% active; note: nearly all actives have a fitted effect of over 55% in size
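Cells were seeded at 400 per well, treated with pin-transferred compound, and kept 48 or 72 hr at 37 °C before CellTiter-Glo addition and luminescence imaging of cellular ATP.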
NPR1 antag – human Npr1 receptor antagonism. HEK293 hNpr1 GloSensor cGMP, ANP-stimulated luminescence. 76,000 tested, 1.6% active. P16066. Potency, µM (titrated, usually from 46.3 µM), without a hit: top-dose activity change, negative = inhibition, actives largely listed as inhibitors; calls by dose curve; note: nearly all actives have a fitted effect of over 60% in size
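HEK293 cells stably expressing human Npr1 and cGMP GloSensor pGS-40F, loaded 2 h with 2% GloSensor reagent, given compound 30 min at room temperature. Luminescence read before and 20 min after 0.1 nM hNppA.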
HEK cytotox – kills HEK 293 cells | HEK 293 viability, ATP luminescence (CellTiter-Glo), 48-72 h | 94,000 tested, 6.6% active | Potency, µM (doses to about 115 µM), without a hit: top-dose activity change, negative = cytotoxicity, actives largely listed as inhibitors; note: nearly all actives have a fitted effect of over 60% in size
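Read-out: CellTiter-Glo ATP luminescence. Cells: HEK 293, 250 cells/well. Exposure: 48 or 72 hr, 37 degree Celsius.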
The depositor's hits bear a star; i = inactive; u = inconclusive; x = no result shown; [ ] = remark or other dose. In the library only some 11% were active in any assay of this set; here they are far more common. Unless noted, calls come from the whole dose curve; as a rule, active = well fitted curve in the direction sought with a large enough effect; inconclusive = small, poorly fitted or top-dose-only effect, or another doubt; inactive = no such curve, though single readings can be large; an effect the other way counts as inactive or inconclusive. % is set by controls: 0 for no effect and ±100 for the full control effect; potency is the fitted concentration of half-maximal effect.

SMILES	FLuc inh	NIH3T3 tox	NPR1 antag	HEK cytotox
COc1ccc(NC(=O)Nc2cccn3nc(C)nc23)cc1	18µM*	u	-14%	u
COc1ccc(C(=O)NC2CCN(c3cc(-c4ccc(Cl)cc4)[nH]n3)CC2)c(C)c1	i	u	u	u
CNC(=O)CCn1ncc2cc(OCc3ccccc3-c3cnn(C)c3)ccc21	i	u	1%[70.6 µM]	u
CCOC(=O)C1=C(C)N=C2SC=C(CC(=O)N3CCCC3)N2C1c1cc(C)ccc1C (centres undefined)	i	-5%	u	u
CC(C)CCNC(=O)c1cnc2n1CCN(Cc1ccc(C(C)C)cc1)CC2	i	u	u	56µM*
Cc1ccc(SC2CCN(Cc3cc4n(n3)CCNC4)CC2)cc1	i	14µM*	1%	14µM*
Cc1cccc(C(=O)NC2CCN(c3cc(-c4ccc(F)cc4)[nH]n3)CC2)c1	i	3%	-26%	u
N#Cc1ccc(CN2CCCCCNC(=O)[C@@H]3CCC[C@@H]32)cc1	i	u	-9%	79µM*
CCN1c2cc(C(=O)Nc3ccc(C)c(C)c3)ccc2C(=O)N2CCCCC21 (centres undefined)	i	28µM*	-10%	28µM*
COC(=O)CNC(=O)C1CCN(C(=O)c2ccc(-c3ccccc3OC)cc2)CC1	x	-6%	x	u
Cc1nn(-c2ccccc2)c2c1C(C1CC1)N(CC1CN(C(=O)Nc3ccccc3)C1)C2=O (centres undefined)	x	-38%	x	u
COc1ccc(Nc2ccc3nnc(-c4ccccn4)n3n2)cc1	i	u	-23%[70.6 µM]	71µM*
Cc1ccc(CC(=O)N2CCC3(CC2)N=C(c2ccc(C)cc2)NO3)cc1	i	-21%	-1%	-6%
COc1ccc(CN2C=C(C(=O)OCc3noc(-c4cccc(F)c4)n3)C(C)=NS2(=O)=O)cc1	i	-43%	0%	-26%
Cc1ccc(C(=O)N[C@H]2CO[C@H]3[C@@H]2OC[C@@H]3Nc2nccc(C(C)(C)C)n2)cc1	u	u	u	63µM*
Cc1cccc(CNC(=O)Cc2ccc(N(Cc3ccc(F)cc3)C(=O)c3ccco3)cc2)c1	i	40µM*	-15%	u
CN(Cc1cccc(C(F)(F)F)c1)Cc1cccc2ccccc12	x	-24%[138 µM]	x	u
CCn1ccc(C(=O)N2CCC3(CC2)CC(N(C2CC2)S(=O)(=O)CC)CCO3)n1 (centres undefined)	x	u	x	-1%
COc1ccccc1CNC(=O)c1cc2n(n1)CC(c1ccc(Cl)cc1)OC2 (centres undefined)	i	u	u	40µM*
Cc1ccc(-n2c(C3CCN(C(=O)COc4ccc(Cl)cc4)CC3)n[nH]c2=O)cc1	i	2.8µM*	7%	-5%
Cn1ccc2c(C(=O)NCc3cccnc3)nc(-c3ccc(F)cc3)cc21	i	u	-24%[70.6 µM]	100µM*
Cc1noc(C)c1-c1cc2c(cc(C)n2C)c(NCc2ccncc2)n1	i	u	5%[70.6 µM]	u
COc1ccccc1-c1cc(C(=O)NC2CCCCCC2)c2cnn(C)c2n1	x	-15%	x	u
CCc1ccc(C(=O)NC2CCN(c3cc(-c4ccc(F)cc4)[nH]n3)C2)cc1 (centres undefined)	i	u	-15%	u
CC1(COc2ccc(-c3nc(COc4ccccc4)no3)cn2)CCCNC1 (centres undefined)	35µM*	u	u	u
SMILES	FLuc inh	NIH3T3 tox	NPR1 antag	HEK cytotox
Cc1ccccc1CN1Cc2nc(-c3c(C)noc3C)ccc2OCC1=O	i	u	-1%[70.6 µM]	u
CCCNC(=O)N1CCC(Cc2ccc(CCNC(C)=O)cc2)CC1	x	u	x	45µM*
Cc1cc(NC(=O)Cn2c(-c3cccc(Cl)c3)nc(C)c(CCO)c2=O)no1	i	u	-1%	u
CNC(=O)c1cc(C2CC2)nc2c1c(C1CCCN(C(=O)c3ccncc3)C1)nn2C (centres undefined)	x	-13%	x	-2%
Cc1cnc(C2CCN(C(=O)C3CCCC3)C2)n1Cc1ccccc1 (centres undefined)	i	-11%	-20%	-21%
CN(C)c1cccc(C(=O)NC2CCN(c3cc(-c4ccc(F)cc4)[nH]n3)CC2)c1	35µM*	u	u	u
CCOc1ccc(NC(=O)c2ccc3c(c2)N(CC)C2CCCCN2C3=O)cc1 (centres undefined)	i	22µM*	-9%	32µM*
COCCNc1ncc(-c2cccc(N)c2)c2c1OCC2	25µM*	u	-17%[70.6 µM]	u
C=CCNC(=O)N1[C@@H](c2ccccc2)[C@@H](C(=O)OCC)C[C@]12CCCCN(CCOC)C2=O	x	u	x	-11%
COc1cc(OC)cc(C(=O)Nc2ccc3c(c2)CN(Cc2ccccc2)C(=O)C(C)O3)c1 (centres undefined)	i	u	-14%	u
O=C(NCc1ccccc1)c1ccc2nnc(-c3cc(C(F)(F)F)cc(C(F)(F)F)c3)n2c1	x	u	x	40µM*
CC(C)CNc1ccc2c(n1)C(C)(C(=O)NCc1ccco1)CN(Cc1ccccc1)C2 (centres undefined)	i	40µM*	-17%[70.6 µM]	50µM*
CCOC(=O)[C@@H]1[C@@H](O)C(=O)NC12CCN(C(=O)c1ccc(Cl)cc1)CC2	x	u	x	-19%
CCCCNC(=O)c1ccc2c(c1)n(Cc1ccc(F)cc1)c(=O)c1ccnn12	i	u	-13%	u
COc1ccc(-c2cc(C(=O)NCC(F)(F)F)c3c(C4CCNC4)nn(C)c3n2)cc1 (centres undefined)	x	u	x	79µM*
COC(=O)c1ccc2nc(C[C@@H]3C[C@@H](C(C)C)[C@H](CNC(=O)CN(C)C)C=C3C)[nH]c2c1	i	u	1%	35µM*
COc1cccc(-c2ccc(CN3CCCC(NC(=O)c4ccccn4)C3)cc2)c1 (centres undefined)	x	u	x	25µM*
Cc1nn(C(=O)CCC(=O)N2CCC(CCOc3ccccc3F)C2)c2ccccc12 (centres undefined)	i	-8%	-3%	-12%
C#CCNC(=O)[C@@H]1Cc2cn(CC3CC3)c3cccc(c23)[C@H](CC(C)C)N1	i	45µM*	-13%[70.6 µM]	71µM*
CN1c2cc(C(=O)Nc3ccc(F)c(Cl)c3)ccc2C(=O)N2CCCCC21 (centres undefined)	i	u	0%	u
COCCN1Cc2ccc(Nc3cccnc3)nc2C(C)(C(=O)Nc2ccccc2C)C1 (centres undefined)	63µM*	u	-8%[70.6 µM]	u
Cc1ccccc1Cn1cc(-c2ccncc2)cc1C(=O)N1CCCC(C)C1 (centres undefined)	i	u	-8%	45µM*
O=C(NC1CC1)c1cc2c(=O)[nH]c(-c3ccccc3)cn2n1	i	u	29%	u
